About 840 (25%) of roughly 3,400 compounds were called active. Another 11% or so got no clear call; they are omitted. These entries were drawn from the full list. Potency and affinity values are given separately. Values without a mark were called inactive.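 The calls were made as follows: active = fitted half-maximal concentration of signal decrease at or below twice the sample's top tested concentration; inconclusive = flat curve between -70 and -30 percent, or poor fit; inactive = flat within 30 percent, signal rise, or potency above limit.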
Test: T. gondii growth inhibition with IFN-gamma, dose response, cell-based, ME49Luc, HeLa, luciferase, 72 h (AID 1259418)
Details: T. gondii ME49Luc in IFN-y HeLa, stronger effect = lower value, -100% = high-dose IFN-γ control wells; at 19.5 µM unless noted
With CCOc1cccc(-c2noc(-c3nnn(Cc4nc(-c5ccccc5OC)oc4C)c3C)n2)c1 the max activity was 5.65% [at 0.35 µM].
For CCOC(=O)c1nn(Cc2ccccc2)c2c1CN(C(=O)CN1CC(c3ccccc3)CC1=O)CC2 (stereo not given), the max activity was -5.83% [at 0.038 µM].
Cc1ccc2c(c1C)-n1cccc1C1(CCN(C(=O)COc3ccccc3)CC1)N2 showed a max activity of -7.11% [at 2.6 µM].
In the case of Nc1ccc(S(=O)(=O)NC(=O)c2ccccc2)cc1, the max activity is reported as -6.84% [at 5 µM].
For COc1cccc(CN2CCc3nc(SCc4nc(-c5ccc(C)cc5)oc4C)[nH]c(=O)c3C2)c1, the max activity was 42.8%.
Cc1ccc(-c2coc(-c3ccc(NC(=O)C(C)(C)C)cc3)n2)c(C)c1 gave a max activity of 40.9%.
CCc1ccccc1NC(=O)CN1CCC2(CC1)N=C(c1ccc(F)cc1)C(=O)N2 gave a max activity of -11.7% [at 0.35 µM].
In the case of CCc1nc(OCC(=O)NCc2ccc(F)cc2)c2ccccc2n1, the max activity is reported as -17.9% [at 0.68 µM].
CCc1nc(OCC(=O)Nc2ccc(C)c(C)c2)c2ccccc2n1 gave a max activity of 17.1% [at 0.35 µM].
For CCc1ccc(NC(=O)COc2nc(CC)nc3ccccc23)cc1, the max activity was -19.6% [at 1.35 µM].
Molecule CCc1nc(OCC(=O)NCc2ccc(C)cc2)c2ccccc2n1 has a max activity of 13.9%.
Molecule CCc1nc(OCC(=O)Nc2ccc(C)cc2Cl)c2ccccc2n1 has a max activity of 18.6% [at 0.68 µM].
Molecule CCc1nc(OCC(=O)Nc2cc(Cl)ccc2Cl)c2ccccc2n1 has a max activity of 24.4% [at 2.6 µM].
CCc1nc(OCC(=O)Nc2ccc(C)cc2)c2ccccc2n1 gave a max activity of 32.4%.
In the case of Cc1nc(OCC(=O)Nc2ccc(C)c(F)c2)c2ccccc2n1, the max activity is reported as 21.5% [at 10 µM].
Cc1cccc(-c2nc(Cn3nnc(-c4nc(-c5ccccc5Cl)no4)c3C)c(C)o2)c1 showed a max activity of 15.3% [at 10 µM].
For CCc1ccccc1NC(=O)Nc1ccc(-c2nc(-c3ccccc3)co2)cc1, the max activity was 13.1% [at 5 µM].
With Cc1nc(-c2ccc(F)cc2)sc1-c1ccc(SCc2ccc(Cl)cc2)nn1 the max activity was -5.59% [at 1.35 µM].
COc1cccc(C(=O)Nc2ccc(-c3nc(-c4ccc(C)cc4C)co3)cc2)c1 showed a max activity of 37.5%.
Cc1ccc(C)c(-c2coc(-c3ccc(NC(=O)C(C)C)cc3)n2)c1 gave a max activity of 14.2%.
Work on COc1ccccc1-c1nc(Cn2nnc(-c3nc(-c4ccc(OC(C)C)cc4)no3)c2C)c(C)o1 yielded a max activity of -5.67% [at 1.35 µM].
In the case of COc1cccc(-c2nc3c(s2)CN(C(=O)Nc2ccc(OC)cc2OC)CC3)c1, the max activity is reported as 52.4%.
Work on CC(C)OCCCNC(=O)CC1Nc2c3ccccc3nc(=S)n2C1=O (stereo not given) yielded a max activity of 19.5% [at 0.16 µM].
CCOc1ccc(-c2nc3c(s2)CN(S(=O)(=O)c2ccc(F)cc2)CC3)cc1 gave a max activity of 36.2%.
Molecule CCc1nc(OCC(=O)N(CC)c2ccccc2)c2ccccc2n1 has a max activity of 9.96% [at 10 µM].
Molecule CCN(C(=O)COc1nc(C)nc2ccccc12)c1ccccc1 has a max activity of 18.8% [at 0.68 µM].
Molecule CSc1ccc(-c2noc(-c3nnn(Cc4nc(-c5cccc(Cl)c5)oc4C)c3C)n2)cc1 has a max activity of 12.2% [at 0.16 µM].
With Cc1ccc(NC(=O)CN2CCC3(CC2)N=C(c2ccc(Cl)cc2)C(=O)N3)cc1C the max activity was -6.27% [at 0.68 µM].
COc1ccc(-c2nc3c(s2)CN(S(=O)(=O)c2ccc(Cl)cc2)CC3)cc1 gave a max activity of 8.74%.
Molecule COc1ccc(-c2nc(Cn3c(=O)c4cccnc4n(-c4ccccc4)c3=O)c(C)o2)cc1 has a max activity of -4.3% [at 2.6 µM].
With CCc1c(C)sc2c1CCN(Cc1nc(-c3ccc(C)cc3)oc1C)C2c1ccccc1 (stereo not given) the max activity was 11.6%.
With Cc1oc(-c2ccccc2)nc1Cn1nnc(-c2nc(-c3ccccc3Cl)no2)c1C the max activity was 7.39%.
For COC(=O)c1cccc(NC(=O)Nc2ccc(-c3nc(-c4ccccc4)co3)cc2)c1, the max activity was 9.82%.
For COc1cccc(C(=O)N2CCC3(CC2)Nc2ccc(C)c(C)c2-n2cccc23)c1, the max activity was -8.8% [at 0.16 µM].
O=C(C1CCC1)N1CC(=O)N2[C@H](CO)[C@H](c3ccc(Br)cc3)[C@H]2C1 gave a max activity of 54.7%.
For CN(C[C@H]1[C@H](c2ccccc2)[C@@H](CO)N1CC1CC1)C(=O)c1ccc(F)cc1, the max activity was 49.7%.
Work on CN(C)CC(=O)N1C[C@@H]2N[C@H](C1)C2c1ccc(-c2ccccc2F)cc1 (stereo not given in full) yielded a max activity of 5.96% [at 10 µM].
Work on CCc1nc(OCC(=O)Nc2cccc(Cl)c2)c2ccccc2n1 yielded a max activity of 20.4% [at 0.16 µM].
With CCOc1ccc(-c2nc3c(s2)CN(S(=O)(=O)c2cccc(Cl)c2C)CC3)cc1 the max activity was 15.9% [at 10 µM].
With Cc1ccc(C)c(-c2coc(-c3ccc(NC(=O)NCc4ccco4)cc3)n2)c1 the max activity was -45.2% [at 1.35 µM].
Cc1nc(CCNC(=O)C2CCN(C(=O)c3cccc(F)c3)CC2)cs1 gave a max activity of -15.3%.
Cc1nc(CCNC(=O)C2CCN(C(=O)c3ccc(Cl)cc3)CC2)cs1 gave a max activity of -28.7%.
In the case of COc1cccc(C(=O)N2CCC(C(=O)NCCc3csc(C)n3)CC2)c1, the max activity is reported as -13.8% [at 0.16 µM].
With Cc1nc(CCNC(=O)C2CCN(C(=O)c3ccc(F)cc3)CC2)cs1 the max activity was 11.3% [at 2.6 µM].
With O=C(C[C@H]1CC[C@H]2[C@@H](COC[C@@H](O)CN2C(=O)c2cc(Cl)cc(Cl)c2)O1)N1CCc2ccccc2C1 the max activity was 26.3% [at 10 µM].
CCCNC(=O)C[C@H]1CC[C@@H]2[C@H](COC[C@H](O)CN2C(=O)Nc2ccc(Cl)c(Cl)c2)O1 showed a max activity of 33.9%.
CCOc1ccc(-c2nc3c(s2)CN(S(=O)(=O)c2ccc(F)cc2F)CC3)cc1 gave a max activity of 95.1%.
With Clc1ccc(-c2nc(NCc3cccs3)c3ccccc3n2)cc1 the max activity was 13.5% [at 0.35 µM].
For CCc1nc(OCC(=O)Nc2ccc(Br)cc2F)c2ccccc2n1, the max activity was 35.6% [at 0.68 µM].
For O=S(=O)(c1ccc(F)cc1)N1CCCCN2[C@H](C1)[C@H](c1ccc(-c3cncnc3)cc1)[C@@H]2CO, the max activity was 22.1% [at 10 µM].
With CCOC(=O)Cc1ccc(NC(=O)Nc2ccc(-c3nc(-c4ccc(C)cc4C)co3)cc2)cc1 the max activity was 11.1%.
Cc1ccc(-c2nc(Cn3nnc(-c4nc(-c5ccc(Cl)cc5)no4)c3C)c(C)o2)cc1 gave a max activity of -14.4% [at 0.68 µM].
Molecule Cc1cccc(C2=NC3(CCN(CC(=O)Nc4ccc(F)cc4F)CC3)NC2=O)c1 has a max activity of -4.98% [at 0.68 µM].
With COc1cccc(CC(=O)Nc2ccc(-c3nc(-c4ccc(C)cc4C)co3)cc2)c1 the max activity was -8.08% [at 1.35 µM].
Work on COC(=O)Cn1cc(CN2CCCC2c2cc(C(C)C)no2)c2cc(OC)ccc21 (stereo not given) yielded a max activity of 18.8% [at 0.35 µM].
Molecule CCn1cc(CN2CCCC2c2cc(C(C)C)on2)c2ccccc21 (stereo not given) has a max activity of 8.42% [at 0.16 µM].
For CCOC(=O)Cn1cc(CN2CCCC2c2c(C)noc2CC)c2ccccc21 (stereo not given), the max activity was 12.1% [at 0.16 µM].
CCn1cc(CN2CCCC2c2cc(C(C)C)no2)c2cc(OC)ccc21 (stereo not given) gave a max activity of 5.61% [at 0.16 µM].
In the case of COc1ccc(CC(=O)N2CCC3(CC2)Nc2ccc(C)c(C)c2-n2cccc23)cc1, the max activity is reported as 9.26% [at 0.68 µM].
COc1ccccc1NC(=O)N1CCc2nc(-c3ccc(C)cc3)sc2C1 gave a max activity of 44.9%.
In the case of Cc1ccccc1-c1nc(CN2CCN(C(=O)Nc3ccc(Cl)cc3)CC2)c(C)o1, the max activity is reported as -10.3% [at 0.35 µM].
In the case of Cc1nc(N2CCCC2)nc2c1CCN(C(=O)c1ccoc1C)CC2, the max activity is reported as -9.94% [at 0.3 µM].
CN(C)c1nc(N2CCOCC2)nc2c1CN(Cc1cccs1)CC2 gave a max activity of 13.4% [at 5 µM].
With CCOc1ccc(-c2nc3c(s2)CN(C(=O)Nc2cc(C)ccc2OC)CC3)cc1 the max activity was 14.6%.
With COc1ccc(OCC(=O)N2CCC(C(=O)NCCc3csc(-c4ccccc4)n3)CC2)cc1 the max activity was 12.9%.
With COc1ccc(-c2nc3c(s2)CN(S(=O)(=O)c2ccc(NC(C)=O)cc2)CC3)cc1 the max activity was 17.2% [at 10 µM].
CCCCCNC(=O)CCC1Nc2c3ccccc3nc(=S)n2C1=O (stereo not given) showed a max activity of 12.1% [at 5 µM].
Work on O=C(NCCc1csc(-c2ccccc2)n1)C1CCN(C(=O)c2ccc(F)c(F)c2)CC1 yielded a max activity of 18% [at 5 µM].
CCOc1ccccc1C(=O)N1CCC(C(=O)NCCc2csc(-c3ccccc3)n2)CC1 gave a max activity of -11.4% [at 5 µM].
For O=C(NCCc1csc(-c2ccccc2)n1)[C@H]1CCCN1C(=O)c1ccccc1Br, the max activity was -16.7% [at 0.16 µM].
Molecule Cc1nc(CCNC(=O)C2CCN(C(=O)c3ccccc3Cl)CC2)cs1 has a max activity of -5.21% [at 1.35 µM].
Cc1ccccc1C(=O)N1CCC(C(=O)NCCc2csc(-c3ccccc3)n2)CC1 showed a max activity of 23.4% [at 1.35 µM].
For O=C(NCCc1csc(-c2ccccc2)n1)C1CCN(C(=O)c2cccc(Cl)c2)CC1, the max activity was 7.04% [at 0.68 µM].
For O=C(Nc1ccc(-c2nc(-c3ccccc3)co2)cc1)Nc1cccc(Br)c1, the max activity was 8.78% [at 10 µM].
In the case of Fc1ccc(CSc2nc(Nc3ccc(F)c(F)c3)c3ccccc3n2)cc1, the max activity is reported as 9.75% [at 1.35 µM].
With Fc1ccc(Nc2nc(SCc3cccc(Cl)c3)nc3ccccc23)cc1 the max activity was -13.6% [at 1.35 µM].
With COc1ccc(CNc2nc(SCc3ccc(F)cc3)nc3ccccc23)cc1 the max activity was 10.3%.
For COc1cc(Nc2nc(SCc3ccc(Cl)cc3)nc3ccccc23)cc(OC)c1, the max activity was 21% [at 5 µM].
Molecule CCOC(=O)CSc1nc(Nc2ccc(F)c(F)c2)c2ccccc2n1 has a max activity of -35.1% [at 0.35 µM].
In the case of Fc1ccc(Nc2nc(SCc3ccccc3Cl)nc3ccccc23)cc1, the max activity is reported as 17.7% [at 0.68 µM].

From PubChem BioAssay AID1259418 (Broad Institute, 2018)
